Data reported in paper PMC4336329 (PLoS ONE, 2015).
The campaign covered roughly 310,000 compounds. About 14,000 (4.5%) showed an effect of 50% or more. Effects have a minus sign here. What follows is part of a selection rich in strong results, with near analogues and random picks from the rest.

biological target: human ether-à-go-go-related gene (hERG) potassium channel (human, UniProt Q12809); assay: primary screen, population patch clamp on CHO cells stably expressing hERG; higher = less effect of the substance
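Also: peak tail current of the secondary pulse compared with the same well before compound.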

human ether-à-go-go-related gene (hERG) potassium channel, sequence (Q12809 whole entry, looked up): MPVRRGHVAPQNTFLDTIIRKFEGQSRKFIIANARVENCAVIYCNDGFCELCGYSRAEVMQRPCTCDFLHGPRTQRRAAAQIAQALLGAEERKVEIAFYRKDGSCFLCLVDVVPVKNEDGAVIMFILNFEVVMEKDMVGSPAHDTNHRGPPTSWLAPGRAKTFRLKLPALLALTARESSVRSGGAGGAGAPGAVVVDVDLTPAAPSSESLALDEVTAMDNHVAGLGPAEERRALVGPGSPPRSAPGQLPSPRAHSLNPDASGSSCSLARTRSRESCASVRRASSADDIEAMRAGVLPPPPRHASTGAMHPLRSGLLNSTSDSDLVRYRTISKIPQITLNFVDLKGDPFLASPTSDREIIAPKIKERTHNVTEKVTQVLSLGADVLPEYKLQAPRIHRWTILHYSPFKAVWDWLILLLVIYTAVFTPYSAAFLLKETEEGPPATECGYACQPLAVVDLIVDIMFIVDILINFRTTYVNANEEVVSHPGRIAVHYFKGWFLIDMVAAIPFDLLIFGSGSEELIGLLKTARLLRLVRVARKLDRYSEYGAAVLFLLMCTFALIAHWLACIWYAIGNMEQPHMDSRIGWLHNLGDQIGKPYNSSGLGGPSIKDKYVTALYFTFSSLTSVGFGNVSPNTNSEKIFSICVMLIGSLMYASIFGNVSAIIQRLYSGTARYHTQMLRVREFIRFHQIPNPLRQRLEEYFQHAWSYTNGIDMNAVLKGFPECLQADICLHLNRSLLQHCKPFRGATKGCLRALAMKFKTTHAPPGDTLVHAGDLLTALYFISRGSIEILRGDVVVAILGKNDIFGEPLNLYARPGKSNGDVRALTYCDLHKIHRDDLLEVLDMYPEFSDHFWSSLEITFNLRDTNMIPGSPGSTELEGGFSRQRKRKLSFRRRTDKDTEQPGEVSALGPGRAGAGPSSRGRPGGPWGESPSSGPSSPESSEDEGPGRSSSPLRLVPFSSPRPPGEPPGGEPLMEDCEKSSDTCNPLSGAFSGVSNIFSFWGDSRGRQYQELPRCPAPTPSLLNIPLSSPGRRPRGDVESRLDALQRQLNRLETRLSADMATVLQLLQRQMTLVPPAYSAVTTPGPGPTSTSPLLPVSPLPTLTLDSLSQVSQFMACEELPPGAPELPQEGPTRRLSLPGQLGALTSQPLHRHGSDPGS

SMILES | hERG current change (%, negative = inhibition) at 10uM [%]
O=C(CN1CCN(c2ccccc2)CC1)N1N=CCC1c1ccccc1 (centres unmarked) | 5.51
COc1ccc(NS(=O)(=O)c2cc(NC(=O)c3ccc(=O)[nH]c3)ccc2C)cc1 | 15.1
CCCC(c1nnnn1C(C)(C)CC)N1CCN(C(=O)c2ccco2)CC1.Cl (centres unmarked) | -54
COc1ccc(Br)cc1C(=O)Nc1ccccc1N1CCN(C(=O)c2ccccc2)CC1 | -52.4
O=C(CN(Cc1ccccc1Cl)C(=O)c1csnn1)NCc1ccc(F)cc1 | -50.4
CCN1CCCC1CNC(=O)C(=O)NCCc1ccc(OC)c(OC)c1 (centres unmarked) | -1.49
Cc1sc2ncnc(N3CCC(C(=O)Nc4ccccc4C(C)(C)C)CC3)c2c1C | -15.2
CN(c1ccc(C(=O)N2CCN(Cc3ccccc3)CC2)cc1)S(=O)(=O)c1ccc(Cl)cc1 | -24.9
O=c1[nH]c2ccc(Cl)cc2c(-c2ccccc2)c1N1CCOCC1 | 2.46
COc1ccc(OC)c(N(CC(=O)N2CCC(C)CC2)S(=O)(=O)c2ccccc2)c1 | -22.2
CCn1cc(C(=O)OCC(=O)N(C)Cc2ccccc2)c(=O)c2ccc(C)nc21 | -11.1
COc1ccc(/C=C/CN2CCCC(CO)(Cc3cccc(Cl)c3)C2)cc1 (centres unmarked) | -50.8
CCCN(Cc1ccccc1)C(=S)Nc1ccc(OCC)cc1 | -35.8
NNC(=O)CCN1CCN(Cc2ccccc2)CC1 | 17
Cc1cc(=O)oc(C)c1C(=O)NCCc1ccccc1 | 7.49
O=C(CCCOc1ccccc1)Nc1ccc(Cl)cn1 | -3.18
CN1CCN(C(=O)C2=C[C@H](C3CCCCC3)C[C@H](OCc3ccc(CO)cc3)O2)CC1 | -61.7
N#Cc1ccc(CN2CCN(C(=O)c3cn(Cc4ccccc4)nc3-c3cccnc3)CC2)cc1 | -72.9
CC1CC(C)CN(CCCNC(=O)c2c(O)nc3ccccn3c2=O)C1 (centres unmarked) | 6.75

SMILES | hERG current change (%, negative = inhibition) at 10uM [%]
COc1ccc(NC(=O)CN(C)CC(=O)Nc2ccc(Cl)cc2[N+](=O)[O-])cc1 | -48
Cc1ccc(/C=N/Nc2cc(C)nc(N3CCOCC3)n2)cc1 | 17.5
CNc1nc(C)c(C(=O)OCc2ccccc2)s1 | 15.9
COc1cc(S(=O)(=O)N(Cc2ccc(C)cc2)Cc2ccco2)ccc1-n1cnnn1 | 2.53
Cl.OC(CN1CC=C(/C=C/c2ccc(Br)cc2)CC1)c1ccccc1 (centres unmarked) | -2.33
COc1ccc(S(=O)(=O)N(C)c2ccc(C(=O)N3CCOCC3)cc2)cc1 | -6.62
S=C(NCC1CCCO1)N1CCN(c2ccccc2)CC1 (centres unmarked) | 23.5
OCCC1CN(Cc2cccc3c2OCO3)CCN1C1CCCC1 (centres unmarked) | -20.4
NNc1nc2cc3c(cc2s1)OCCO3 | 14.1
O=C(Nc1cc(C(F)(F)F)ccc1N1CCOCC1)c1ccccc1F | -4.2
O=C(O)c1ccccc1Sc1ncnc2sccc12 | 9.7
CCOc1ccccc1NC(=O)C(OC(=O)C1CC1)c1ccccc1 (centres unmarked) | -10.3
CCn1cc(SCC(=O)Nc2cc(C)on2)c2ccccc21 | 7.98
CCN(CC)CCn1c(NCc2cccc(OC)c2OC)nc2ccccc21 | -47
COc1ccccc1NC(=O)CCN1C(=O)/C(=C/c2cc(OC)c(OC)c(OC)c2)SC1=S | 13.8
Cc1nc(CC(=O)NNS(=O)(=O)c2ccc(F)c(Cl)c2)cs1 | 20
O=C(CN(c1ccc(F)cc1)S(=O)(=O)c1ccc2c(c1)OCCO2)Nc1ccc2c(c1)OCO2 | 14.4
CCCCNC(=O)N1CCN(c2ccnc3cc(Cl)ccc23)CC1 | -78.2
O=C(Nc1cccnc1)c1cccc(S(=O)(=O)N2CCOCC2)c1 | 4.06

SMILES | hERG current change (%, negative = inhibition) at 10uM [%]
CC(=O)c1ccc(NC(=O)N2CCc3ccccc3C2)cc1 | -0.383
CC1CCCCN1Cc1c(O)ccc2c(=O)c(-c3ccc(Cl)cc3)coc12 (centres unmarked) | -69.1
COC(=O)c1cccc(NS(C)(=O)=O)c1 | 12.9
CC(=O)Nc1ccccc1C(=O)C(=O)Nc1cccc(C(=O)NCc2ccccc2)c1 | -32.6
CCN(CC)S(=O)(=O)c1ccc2[nH]c(=O)cc(C(=O)Nc3ccccc3N3CCOCC3)c2c1 | -18.9
CS(=O)(=O)c1ccc2nc(NC(=O)c3ccc(Cl)cc3)sc2c1 | 6.42
O=C(CNS(=O)(=O)c1ccccc1)NCC(=O)OCc1ccccc1F | 13.7
Cn1c(=O)c(=O)n(C)c2cc(S(=O)(=O)N3CC(=O)N(CCc4ccccc4)C(=O)C3)ccc21 | 19.4
Cc1cc(C)c2sc(N(CCN(C)C)C(=O)c3cc(Cl)sc3Cl)nc2c1.Cl | 9.32
CCOC(=O)Cn1c(-c2ccccc2)ccc(C#N)c1=O | 8.28
Cc1nn(Cc2ccc(Cl)cc2)c(C)c1NC(=O)c1ccc([N+](=O)[O-])cc1 | -72.6
CCCNC(=O)CNC(=S)N(Cc1ccccc1F)C1CCCCC1 | -10.8
N#Cc1ccsc1NC(=O)c1ccccn1 | -4.67
COC(=O)c1cc(=O)n(Cc2cccs2)c(=Nc2ccccc2)s1 | -0.229
CN1CCc2c(sc(NC(=O)CS(=O)(=O)c3ccc(F)cc3)c2C(N)=O)C1.Cl | -58.8
CCCCCCCNC(=O)C1(CC2CC(c3ccc(Cl)cc3)=NO2)CCNCC1 (centres unmarked) | -63.1
COc1ccc(NC(=O)CSc2ncn[nH]2)c([N+](=O)[O-])c1 | -4.71
O=C(N/N=C/c1ccncc1)C1CC1(c1ccccc1)c1ccccc1 (centres unmarked) | -24.9
